What was measured:
Assay in all cases: DAPPL (digital affinity profiling via proximity ligation, sequencing); 10 mM Tris-HCl pH 7.5, 50 mM NaCl, 1 mM DTT, 4% glycerol, room temperature, 30 min; GST-TFs on glutathione beads, 16-mer random dsDNA library, 0.1% formaldehyde crosslink after washing; high values mean tight binding
[1] = biological target: T1, FEV (Homo sapiens, UniProt Q99581 1-238); settings: protein: recombinant; tags: N-terminal GST; dsDNA, one strand shown
T1 sequence: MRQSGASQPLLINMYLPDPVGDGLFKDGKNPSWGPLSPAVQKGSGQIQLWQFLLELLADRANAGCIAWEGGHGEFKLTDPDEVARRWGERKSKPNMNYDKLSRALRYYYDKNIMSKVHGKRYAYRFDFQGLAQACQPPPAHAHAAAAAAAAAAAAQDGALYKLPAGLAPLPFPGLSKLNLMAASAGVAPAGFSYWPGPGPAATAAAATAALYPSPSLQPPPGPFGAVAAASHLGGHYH
Summary of the method: (§1)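 The binding signal reported is, for every hexamer, its read frequency for a factor over its read frequency for the tag-only sample. Reads came from pools of yeast-expressed, GST-fused human transcription factors on glutathione beads, barcoded with DNA and mixed with that sample, which were incubated with 200 nmole of a random double-stranded 16-mer DNA library in Tris/NaCl/DTT/glycerol buffer at room temperature for 30 min. After washing, the pools were crosslinked with 0.1% formaldehyde, proximity-ligated with BsaI/T4 ligase for 1 h at 37 °C, PCR-amplified and sequenced on an Illumina NextSeq500.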

[2] = biological target: ETV5 (Homo sapiens, UniProt P41161 1-510); settings: protein: recombinant; tags: N-terminal GST; dsDNA, one strand shown
Summary of the method: as §1

[3] = biological target: HSF1 (Homo sapiens, UniProt Q00613 1-529); settings: protein: recombinant; tags: N-terminal GST; chain copies: 3; dsDNA, one strand shown
Summary of the method: as §1

[4] = biological target: T2, SPIC (Homo sapiens, UniProt Q8N5J4 1-248); settings: protein: recombinant; tags: N-terminal GST; dsDNA, one strand shown
T2 sequence: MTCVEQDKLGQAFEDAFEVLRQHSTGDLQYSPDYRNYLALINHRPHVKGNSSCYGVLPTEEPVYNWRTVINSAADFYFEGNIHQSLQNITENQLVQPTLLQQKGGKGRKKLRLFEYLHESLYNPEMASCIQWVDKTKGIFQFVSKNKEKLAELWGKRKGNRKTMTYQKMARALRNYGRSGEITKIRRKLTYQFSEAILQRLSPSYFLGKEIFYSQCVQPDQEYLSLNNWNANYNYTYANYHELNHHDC
Summary of the method: as §1

[5] = biological target: ELF4 (Homo sapiens, UniProt Q99607 1-663); settings: protein: recombinant; tags: N-terminal GST; dsDNA, one strand shown
Summary of the method: as §1

[6] = biological target: T3, ELK4 (Homo sapiens, UniProt P28324-2 1-405); settings: protein: recombinant; tags: N-terminal GST; dsDNA, one strand shown
T3 sequence: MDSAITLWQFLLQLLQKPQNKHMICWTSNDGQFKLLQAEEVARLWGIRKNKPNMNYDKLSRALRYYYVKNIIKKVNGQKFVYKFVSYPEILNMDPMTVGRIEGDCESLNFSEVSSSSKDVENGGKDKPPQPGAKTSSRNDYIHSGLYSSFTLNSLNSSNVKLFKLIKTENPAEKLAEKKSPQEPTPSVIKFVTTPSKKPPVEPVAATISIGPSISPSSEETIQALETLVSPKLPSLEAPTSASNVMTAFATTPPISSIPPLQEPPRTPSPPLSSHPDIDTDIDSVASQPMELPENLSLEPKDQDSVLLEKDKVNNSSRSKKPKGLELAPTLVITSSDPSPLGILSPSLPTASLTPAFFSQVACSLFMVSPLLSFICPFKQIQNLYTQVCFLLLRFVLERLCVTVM
Summary of the method: as §1

[7] = biological target: T4, ETV2 (Homo sapiens, UniProt O00321 1-342); settings: protein: recombinant; tags: N-terminal GST; dsDNA, one strand shown
T4 sequence: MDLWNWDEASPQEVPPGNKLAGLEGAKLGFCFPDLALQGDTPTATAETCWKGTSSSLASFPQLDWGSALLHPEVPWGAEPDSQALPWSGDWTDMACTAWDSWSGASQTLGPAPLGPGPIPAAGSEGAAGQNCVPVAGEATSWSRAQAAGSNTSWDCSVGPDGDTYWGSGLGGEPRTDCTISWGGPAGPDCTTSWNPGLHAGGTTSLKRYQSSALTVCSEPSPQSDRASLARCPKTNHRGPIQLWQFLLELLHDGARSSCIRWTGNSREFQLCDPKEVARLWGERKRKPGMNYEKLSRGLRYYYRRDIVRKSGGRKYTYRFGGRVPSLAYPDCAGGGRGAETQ
Summary of the method: as §1

[8] = biological target: T5, ELF3 (Homo sapiens, UniProt P78545 1-371); settings: protein: recombinant; tags: N-terminal GST; dsDNA, one strand shown
T5 sequence: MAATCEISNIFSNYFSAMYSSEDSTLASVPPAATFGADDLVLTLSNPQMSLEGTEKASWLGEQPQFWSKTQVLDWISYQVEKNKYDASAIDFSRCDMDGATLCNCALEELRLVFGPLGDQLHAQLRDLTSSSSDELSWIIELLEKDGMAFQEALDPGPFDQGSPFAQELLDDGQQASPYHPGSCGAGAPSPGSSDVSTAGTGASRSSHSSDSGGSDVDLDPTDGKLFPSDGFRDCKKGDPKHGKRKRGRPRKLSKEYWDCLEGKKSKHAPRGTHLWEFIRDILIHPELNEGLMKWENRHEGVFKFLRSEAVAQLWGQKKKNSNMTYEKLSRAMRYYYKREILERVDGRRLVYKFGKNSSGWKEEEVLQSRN
Summary of the method: as §1

[9] = biological target: CRX (Homo sapiens, UniProt O43186 1-299); settings: protein: recombinant; tags: N-terminal GST; dsDNA, one strand shown
Summary of the method: as §1

[10] = biological target: ETV1 (Homo sapiens, UniProt P50549 1-477); settings: protein: recombinant; tags: N-terminal GST; dsDNA, one strand shown
Summary of the method: as §1

[11] = biological target: T6, ERF (Homo sapiens, UniProt P50548 1-548); settings: protein: recombinant; tags: N-terminal GST; dsDNA, one strand shown
T6 sequence: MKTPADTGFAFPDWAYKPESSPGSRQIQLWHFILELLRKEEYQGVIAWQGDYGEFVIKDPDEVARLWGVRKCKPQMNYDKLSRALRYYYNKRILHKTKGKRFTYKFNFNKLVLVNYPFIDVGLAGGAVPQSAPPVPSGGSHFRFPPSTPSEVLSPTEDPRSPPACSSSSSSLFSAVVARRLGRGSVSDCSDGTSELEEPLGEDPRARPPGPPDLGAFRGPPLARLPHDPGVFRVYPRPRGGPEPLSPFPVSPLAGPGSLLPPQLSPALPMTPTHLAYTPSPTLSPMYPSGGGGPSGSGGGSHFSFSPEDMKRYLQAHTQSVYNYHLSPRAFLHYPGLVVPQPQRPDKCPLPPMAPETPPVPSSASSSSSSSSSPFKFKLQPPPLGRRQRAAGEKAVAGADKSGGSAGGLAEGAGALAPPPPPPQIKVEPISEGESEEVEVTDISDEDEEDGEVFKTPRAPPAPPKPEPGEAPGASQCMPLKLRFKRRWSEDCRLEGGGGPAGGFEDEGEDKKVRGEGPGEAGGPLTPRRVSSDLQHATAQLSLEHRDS
Summary of the method: as §1

[12] = biological target: T7, ETV3L (Homo sapiens, UniProt Q6ZN32 1-361); settings: protein: recombinant; tags: N-terminal GST; dsDNA, one strand shown
T7 sequence: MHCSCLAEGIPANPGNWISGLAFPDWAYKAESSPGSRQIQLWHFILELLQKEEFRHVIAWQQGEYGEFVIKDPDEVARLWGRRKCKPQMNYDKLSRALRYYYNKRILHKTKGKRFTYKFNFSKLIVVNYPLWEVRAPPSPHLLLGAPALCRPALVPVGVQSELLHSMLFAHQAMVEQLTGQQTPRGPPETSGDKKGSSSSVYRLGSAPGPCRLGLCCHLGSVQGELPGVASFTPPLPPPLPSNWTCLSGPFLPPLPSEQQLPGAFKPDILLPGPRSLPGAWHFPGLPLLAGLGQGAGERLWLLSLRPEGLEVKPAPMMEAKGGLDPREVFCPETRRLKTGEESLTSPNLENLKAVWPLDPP
Summary of the method: as §1

[13] = biological target: T8, ETS2 (Homo sapiens, UniProt P15036 1-469); settings: protein: recombinant; tags: N-terminal GST; dsDNA, one strand shown
T8 sequence: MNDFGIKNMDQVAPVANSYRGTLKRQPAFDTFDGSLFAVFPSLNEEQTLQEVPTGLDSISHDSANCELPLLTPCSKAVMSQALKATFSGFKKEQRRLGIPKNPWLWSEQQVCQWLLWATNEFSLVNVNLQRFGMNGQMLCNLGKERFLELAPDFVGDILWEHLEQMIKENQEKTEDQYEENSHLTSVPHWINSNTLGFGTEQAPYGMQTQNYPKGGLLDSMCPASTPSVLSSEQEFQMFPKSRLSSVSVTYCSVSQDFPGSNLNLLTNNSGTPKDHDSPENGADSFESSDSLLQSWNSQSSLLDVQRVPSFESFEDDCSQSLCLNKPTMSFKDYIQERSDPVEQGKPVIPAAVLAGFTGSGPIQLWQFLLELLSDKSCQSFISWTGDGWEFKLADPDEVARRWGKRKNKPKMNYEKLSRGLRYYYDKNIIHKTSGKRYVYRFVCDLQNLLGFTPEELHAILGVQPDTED
Summary of the method: as §1

[14] = biological target: T9, SPDEF (Homo sapiens, UniProt O95238 1-335); settings: protein: recombinant; tags: N-terminal GST; dsDNA, one strand shown
T9 sequence: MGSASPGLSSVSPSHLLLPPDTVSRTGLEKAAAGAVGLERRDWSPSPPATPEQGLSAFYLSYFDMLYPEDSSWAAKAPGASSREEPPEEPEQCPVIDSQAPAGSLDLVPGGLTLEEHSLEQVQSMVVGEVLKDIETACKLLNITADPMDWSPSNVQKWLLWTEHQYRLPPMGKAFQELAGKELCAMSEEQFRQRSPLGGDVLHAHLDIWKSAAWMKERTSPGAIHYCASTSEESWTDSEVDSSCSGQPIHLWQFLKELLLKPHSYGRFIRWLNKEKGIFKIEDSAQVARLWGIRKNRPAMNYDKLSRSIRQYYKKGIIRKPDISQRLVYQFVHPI
Summary of the method: as §1

[15] = biological target: T10, ETV7 (Homo sapiens, UniProt Q9Y603 1-341); settings: protein: recombinant; tags: N-terminal GST; dsDNA, one strand shown
T10 sequence: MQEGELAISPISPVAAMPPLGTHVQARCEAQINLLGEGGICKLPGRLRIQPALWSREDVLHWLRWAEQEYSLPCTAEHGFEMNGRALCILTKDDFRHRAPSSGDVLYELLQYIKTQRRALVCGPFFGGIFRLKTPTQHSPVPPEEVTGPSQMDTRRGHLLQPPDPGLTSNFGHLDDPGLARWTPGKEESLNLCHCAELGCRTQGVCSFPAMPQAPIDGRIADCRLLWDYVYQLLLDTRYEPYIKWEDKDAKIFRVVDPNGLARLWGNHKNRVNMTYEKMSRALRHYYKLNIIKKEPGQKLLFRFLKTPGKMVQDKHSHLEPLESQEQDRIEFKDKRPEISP
Summary of the method: as §1

[16] = biological target: T11, ELF5 (Homo sapiens, UniProt Q9UKW6-2 1-255); settings: protein: recombinant; tags: N-terminal GST; dsDNA, one strand shown
T11 sequence: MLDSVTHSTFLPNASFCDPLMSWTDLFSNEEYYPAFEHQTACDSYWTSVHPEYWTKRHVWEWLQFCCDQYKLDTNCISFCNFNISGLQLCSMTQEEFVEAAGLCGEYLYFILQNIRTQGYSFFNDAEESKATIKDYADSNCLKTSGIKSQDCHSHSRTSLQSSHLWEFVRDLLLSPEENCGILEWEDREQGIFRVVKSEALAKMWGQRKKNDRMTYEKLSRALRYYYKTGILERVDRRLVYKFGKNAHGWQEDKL
Summary of the method: as §1

[17] = biological target: T12, ETV3 (Homo sapiens, UniProt P41162-2 1-143); settings: protein: recombinant; tags: N-terminal GST; dsDNA, one strand shown
T12 sequence: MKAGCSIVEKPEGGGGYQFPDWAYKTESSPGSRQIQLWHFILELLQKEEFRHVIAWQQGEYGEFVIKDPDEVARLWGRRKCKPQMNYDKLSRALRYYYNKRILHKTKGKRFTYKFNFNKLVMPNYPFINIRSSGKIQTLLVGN
Summary of the method: as §1

[18] = biological target: ETV6 (Homo sapiens, UniProt P41212 1-452); settings: protein: recombinant; tags: N-terminal GST; dsDNA, one strand shown
Summary of the method: as §1

Sequence of ETV5 (P41161 whole entry): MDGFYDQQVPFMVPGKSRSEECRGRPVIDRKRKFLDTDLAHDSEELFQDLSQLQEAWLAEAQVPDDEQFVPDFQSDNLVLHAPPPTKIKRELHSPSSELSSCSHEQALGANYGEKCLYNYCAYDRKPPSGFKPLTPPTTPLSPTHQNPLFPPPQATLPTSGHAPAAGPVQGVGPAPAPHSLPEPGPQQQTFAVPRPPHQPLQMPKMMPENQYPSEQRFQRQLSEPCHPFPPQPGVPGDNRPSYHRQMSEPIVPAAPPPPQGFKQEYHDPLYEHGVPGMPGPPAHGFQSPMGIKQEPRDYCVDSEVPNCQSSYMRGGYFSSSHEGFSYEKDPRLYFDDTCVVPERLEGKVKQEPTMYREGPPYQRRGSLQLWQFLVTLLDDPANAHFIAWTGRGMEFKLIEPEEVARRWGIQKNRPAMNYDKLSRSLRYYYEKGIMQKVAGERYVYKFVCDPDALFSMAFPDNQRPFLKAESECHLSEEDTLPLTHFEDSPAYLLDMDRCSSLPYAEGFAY
Sequence of ELF4 (Q99607 whole entry): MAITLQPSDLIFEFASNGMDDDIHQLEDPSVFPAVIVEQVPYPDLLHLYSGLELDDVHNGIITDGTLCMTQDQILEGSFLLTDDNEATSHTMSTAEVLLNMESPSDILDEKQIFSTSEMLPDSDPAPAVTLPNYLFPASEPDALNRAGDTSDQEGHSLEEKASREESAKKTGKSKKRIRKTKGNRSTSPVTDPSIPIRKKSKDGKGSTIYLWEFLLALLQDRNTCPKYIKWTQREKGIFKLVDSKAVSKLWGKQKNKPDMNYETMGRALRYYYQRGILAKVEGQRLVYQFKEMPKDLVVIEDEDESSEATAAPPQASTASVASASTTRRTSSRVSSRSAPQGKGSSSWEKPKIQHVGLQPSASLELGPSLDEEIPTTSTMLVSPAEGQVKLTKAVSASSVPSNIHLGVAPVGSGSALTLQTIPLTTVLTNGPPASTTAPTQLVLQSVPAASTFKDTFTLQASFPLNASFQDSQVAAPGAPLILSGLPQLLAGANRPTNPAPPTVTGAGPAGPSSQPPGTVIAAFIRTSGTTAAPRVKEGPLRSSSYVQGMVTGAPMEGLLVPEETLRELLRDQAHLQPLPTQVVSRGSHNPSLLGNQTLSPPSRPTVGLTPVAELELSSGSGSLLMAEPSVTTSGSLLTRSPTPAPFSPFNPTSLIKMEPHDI
Sequence of ETV6 (P41212 whole entry): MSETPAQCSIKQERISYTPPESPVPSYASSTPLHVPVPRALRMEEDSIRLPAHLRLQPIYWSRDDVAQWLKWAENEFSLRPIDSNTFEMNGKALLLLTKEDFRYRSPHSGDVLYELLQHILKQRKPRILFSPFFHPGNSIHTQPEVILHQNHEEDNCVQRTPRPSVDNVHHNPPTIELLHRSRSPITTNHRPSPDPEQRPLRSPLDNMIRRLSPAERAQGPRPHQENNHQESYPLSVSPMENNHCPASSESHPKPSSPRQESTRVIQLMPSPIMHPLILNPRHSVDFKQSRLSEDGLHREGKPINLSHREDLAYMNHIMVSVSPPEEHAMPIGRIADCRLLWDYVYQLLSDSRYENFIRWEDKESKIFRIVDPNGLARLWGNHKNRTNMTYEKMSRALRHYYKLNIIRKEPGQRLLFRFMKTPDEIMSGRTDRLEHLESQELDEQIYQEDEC
Sequence of CRX (O43186 whole entry): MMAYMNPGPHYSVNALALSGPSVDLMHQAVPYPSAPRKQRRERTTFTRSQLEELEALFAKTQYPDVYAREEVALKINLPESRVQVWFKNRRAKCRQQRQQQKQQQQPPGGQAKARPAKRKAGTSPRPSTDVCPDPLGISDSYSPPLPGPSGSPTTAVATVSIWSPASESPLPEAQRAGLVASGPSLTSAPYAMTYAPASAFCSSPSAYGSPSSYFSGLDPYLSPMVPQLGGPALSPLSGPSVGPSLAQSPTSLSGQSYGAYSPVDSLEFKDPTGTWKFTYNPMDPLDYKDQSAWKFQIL
Sequence of ETV1 (P50549 whole entry): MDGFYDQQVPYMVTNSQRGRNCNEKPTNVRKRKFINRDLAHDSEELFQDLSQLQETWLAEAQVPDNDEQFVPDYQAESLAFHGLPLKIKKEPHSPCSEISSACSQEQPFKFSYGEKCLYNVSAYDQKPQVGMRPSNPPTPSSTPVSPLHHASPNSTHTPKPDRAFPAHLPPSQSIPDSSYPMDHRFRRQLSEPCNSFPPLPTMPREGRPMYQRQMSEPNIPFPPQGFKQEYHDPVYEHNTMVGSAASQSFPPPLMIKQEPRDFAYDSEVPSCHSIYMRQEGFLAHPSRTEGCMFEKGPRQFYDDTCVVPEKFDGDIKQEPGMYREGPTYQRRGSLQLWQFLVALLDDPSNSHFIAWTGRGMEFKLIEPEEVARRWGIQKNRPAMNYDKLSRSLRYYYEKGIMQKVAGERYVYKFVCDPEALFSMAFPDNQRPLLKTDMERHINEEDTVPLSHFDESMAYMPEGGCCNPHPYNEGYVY
Sequence of HSF1 (Q00613 whole entry): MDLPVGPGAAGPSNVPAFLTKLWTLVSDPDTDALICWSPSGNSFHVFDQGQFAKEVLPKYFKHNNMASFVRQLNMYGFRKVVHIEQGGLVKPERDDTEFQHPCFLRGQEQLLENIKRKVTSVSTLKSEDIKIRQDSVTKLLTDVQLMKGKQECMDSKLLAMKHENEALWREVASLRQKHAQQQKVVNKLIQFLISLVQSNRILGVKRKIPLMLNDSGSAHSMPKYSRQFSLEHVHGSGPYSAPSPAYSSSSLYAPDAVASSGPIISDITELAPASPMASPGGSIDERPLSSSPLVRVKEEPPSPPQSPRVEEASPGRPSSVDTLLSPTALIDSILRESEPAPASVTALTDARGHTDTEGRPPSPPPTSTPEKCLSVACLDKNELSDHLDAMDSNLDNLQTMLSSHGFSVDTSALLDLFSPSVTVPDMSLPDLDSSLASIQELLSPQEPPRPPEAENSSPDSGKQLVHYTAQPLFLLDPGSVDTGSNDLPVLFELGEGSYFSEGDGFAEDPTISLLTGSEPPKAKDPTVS

ATCACT
binding signal [1]: 1.25 fold enrichment (6-mer frequency, TF over GST control)
binding signal [2]: 1.2 fold enrichment (6-mer frequency, TF over GST control)
binding signal [3]: 1.14 fold enrichment (6-mer frequency, TF over GST control)
binding signal [4]: 1.34 fold enrichment (6-mer frequency, TF over GST control)
binding signal [5]: 1.23 fold enrichment (6-mer frequency, TF over GST control)
binding signal [6]: 1.45 fold enrichment (6-mer frequency, TF over GST control)
binding signal [7]: 1.29 fold enrichment (6-mer frequency, TF over GST control)
binding signal [8]: 1.35 fold enrichment (6-mer frequency, TF over GST control)
binding signal [9]: 1.29 fold enrichment (6-mer frequency, TF over GST control)
binding signal [10]: 1.2 fold enrichment (6-mer frequency, TF over GST control)
binding signal [11]: 1.16 fold enrichment (6-mer frequency, TF over GST control)
binding signal [12]: 1.16 fold enrichment (6-mer frequency, TF over GST control)
binding signal [13]: 1.22 fold enrichment (6-mer frequency, TF over GST control)
binding signal [14]: 1.22 fold enrichment (6-mer frequency, TF over GST control)
binding signal [15]: 1.26 fold enrichment (6-mer frequency, TF over GST control)
binding signal [16]: 1.27 fold enrichment (6-mer frequency, TF over GST control)
binding signal [17]: 1.15 fold enrichment (6-mer frequency, TF over GST control)
binding signal [18]: 1.28 fold enrichment (6-mer frequency, TF over GST control)

From article PMC7862700, “An all-to-all approach to the identification of sequence-specific readers for epigenetic DNA modifications on cytosine”
